Measurements reported in PubChem BioAssay AID1159580 (chemical genetic matrix, 2015).
Values joined by “and” are separate entries in the source; they are usually repeats but may differ in a detail not shown here. Identical values can stand only once. The campaign covered roughly 5,500 compounds. About 2,000 (36%) were called active. Roughly 18% stayed inconclusive and do not appear here. Rule as the data show it: active = normalized growth mostly below about 0.91 (no sharp cut-off); inconclusive = no clear call, values can overlap the other calls; inactive = mostly above about 0.92. This is one part of the list.

Experiment: chemical genetic growth profiling, strain panel (AID 1159580);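 also: tested at 20 µM; growth read once vehicle control cultures reached saturation at 30 °C; 1 = growth at the plate median or of vehicle wells; lower values mean less growth of the strain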
Conditions: S. cerevisiae deletion strains, growth OD

Measured: normalized growth

CCC1C(=O)OCC1Cc1cncn1C (stereo not given)
inactive: locus YAL013W, strain DEP1, active compounds read low 1.01 and 0.986 | locus YAL021C, strain ccr4, active compounds read low 1.01 | locus YAL026C, strain drs2, active compounds read low 1.01 and 1.02 | locus YAL030W, strain snc1, active compounds read low 1.03 and 1.01 | locus YAL040C, strain CLN3, active compounds read low 1.04 and 1.02 | locus YBL061C, strain skt5, active compounds read low 1.03 and 1.02 | locus YBR009C, strain hhf1, active compounds read low 1.01 and 1 | locus YBR021W, strain FUR4, active compounds read low 0.985 and 1 | locus YBR023C, strain chs3, active compounds read low 1.03 and 1.02 | locus YBR171W, strain sec66, active compounds read low 1.02 and 1.03 | locus YBR229C, strain ROT2, active compounds read low 1.01 | locus YBR231C, strain swc5, active compounds read low 1.02 and 1.01 | locus YBR279W, strain paf1, active compounds read low 1.03 and 1.01 | locus YCL011C, strain gbp2, active compounds read low 1.03 and 1.02 | locus YCL016C, strain dcc1, active compounds read low 1.03 and 1.02 | locus YCL029C, strain bik1, active compounds read low 1.03 and 0.998 | locus YCL061C, strain MRC1 (second series), active compounds read low 1.01 and 0.993 | locus YCL061C, strain MRC1, active compounds read low 1.01 | locus YCL069W, strain vba3, active compounds read low 1.02 and 1.01 | locus YCR088W, strain abp1, active compounds read low 1.02 and 1 | locus YDL005C, strain med2, active compounds read low 1.01 and 1.03 | locus YDL035C, strain GPR1, active compounds read low 1.01 | locus YDL040C, strain nat1, active compounds read low 1.02 and 1.01 | locus YDL074C, strain BRE1, active compounds read low 1.02 and 1.03 | locus YDL101C, strain DUN1, active compounds read low 1.02 | locus YDL134C, strain PPH21, active compounds read low 1.01 and 1.02 | locus YDL185W, strain tfp1, active compounds read low 1.02 and 1 | locus YDL192W, strain arf1, active compounds read low 1.02 and 1 | locus YDR001C, strain nth1, active compounds read low 1.01 and 1 | locus YDR069C, strain doa4, active compounds read low 1.01 and 1.02 | locus YDR101C, strain arx1, active compounds read low 1.02 and 0.975 | locus YDR137W, strain rgp1, active compounds read low 1.05 and 1.1 | locus YDR159W, strain sac3, active compounds read low 1.01 and 1.02 | locus YDR162C, strain NBP2, active compounds read low 1.01 and 1.05 | locus YDR195W, strain ref2 1 and 0.98 | locus YDR297W, strain sur2, active compounds read low 1.02 | locus YDR318W, strain mcm21, active compounds read low 1.03 and 0.997 | locus YDR334W, strain swr1, active compounds read low 1.01 and 1.02 | locus YDR335W, strain msn5, active compounds read low 1.02 | locus YDR363W, strain ESC2, active compounds read low 1.03 and 1.01 | locus YDR388W, active compounds read low 1.02 and 0.992 | locus YDR392W, strain spt3, active compounds read low 0.976 and 0.974 | locus YDR502C, strain sam2, active compounds read low 1.04 and 1.01 | locus YEL003W, strain gim4, active compounds read low 1.01 and 1.02 | locus YEL037C, strain rad23, active compounds read low 1.01 | locus YEL061C, strain CIN8 (second series), active compounds read low 1.02 and 1.03 | locus YEL061C, strain CIN8, active compounds read low 1.01 | locus YER002W, strain NOP16, active compounds read low 1.02 and 0.975 | locus YER015W, strain faa2, active compounds read low 1.02 and 1.01 | locus YER016W, strain bim1, active compounds read low 1.01 | locus YER110C, active compounds read low 1.02 and 0.99 | locus YER111C, strain swi4, active compounds read low 1.02 | locus YER155C, strain BEM2 (second series), active compounds read low 1.01 and 1.03 | locus YER155C, strain BEM2, active compounds read low 0.99 and 1 | locus YER167W, strain BCK2, active compounds read low 1.01 and 1.02 | locus YFR010W, strain ubp6, active compounds read low 1.03 and 1 | locus YGL078C, strain dbp3, active compounds read low 1.01 and 1 | locus YGL086W, strain mad1, active compounds read low 1 and 0.996 | locus YGL167C, strain pmr1, active compounds read low 1.03 | locus YGL173C, strain kem1, active compounds read low 1.01 | locus YGL227W, strain vid30, active compounds read low 1.02 | locus YGL240W, strain doc1, active compounds read low 1.01 | locus YGL248W, strain PDE1, active compounds read low 1.01 and 1.02 | locus YGL253W, strain hxk2, active compounds read low 1.01 | locus YGR078C, strain PAC10, active compounds read low 1.04 and 1 and 1.02 | locus YGR135W, strain pre9, active compounds read low 1.01 | locus YGR229C, strain SMI1, active compounds read low 1.02 and 1 and 0.999 | locus YGR252W, strain gcn5, active compounds read low 0.969 and 0.983 | locus YHR013C, strain ard1, active compounds read low 1.06 and 1.01 | locus YHR027C, strain rpn1, active compounds read low 1.02 | locus YHR030C, strain SLT2, active compounds read low 1.01 and 0.975 | locus YHR079C, strain IRE1 (second series), active compounds read low 1.03 and 0.989 | locus YHR079C, strain IRE1, active compounds read low 0.975 | locus YHR094C, strain hxt1, active compounds read low 1.02 and 0.997 | locus YHR129C, strain ARP1, active compounds read low 1.01 | locus YHR142W, strain chs7, active compounds read low 1.03 and 1.01 | locus YHR200W, strain rpn10, active compounds read low 1.01 and 0.999 | locus YIL066C, strain RNR3, active compounds read low 1.02 and 1.01 | locus YIL073C, strain SPO22, active compounds read low 1.06 and 1.02 | locus YIL125W, strain kgd1, active compounds read low 0.997 and 1.01 | locus YIR030C, strain dcg1, active compounds read low 1.02 and 0.993 | locus YJL092W, strain hpr5, active compounds read low 1.01 | locus YJL095W, strain BCK1 (second series), active compounds read low 1.02 | locus YJL095W, strain BCK1, active compounds read low 1.03 and 0.988 and 1.01 | locus YJL115W, strain asf1, active compounds read low 1.01 and 1.02 | locus YJL129C, strain trk1, active compounds read low 1.04 and 1.03 | locus YJL134W, strain LCB3, active compounds read low 1.01 | locus YJL154C, strain vps35, active compounds read low 1.02 and 1.01 | locus YJL164C, strain tpk1, active compounds read low 1.01 and 1.02 | locus YJL166W, strain qcr8, active compounds read low 1.02 | locus YJL168C, strain set2, active compounds read low 1.01 and 0.999 | locus YJL187C, strain SWE1 (second series), active compounds read low 1.02 and 1.01 | locus YJL187C, strain SWE1, active compounds read low 1.02 and 1.01 | locus YJR043C, strain POL32, active compounds read low 1.02 and 1 | locus YJR066W, strain TOR1, active compounds read low 0.971
